Assays:
Assay type in all cases: functional
[1] = biological target: Solute carrier family 2, facilitated glucose transporter member 1 (Homo sapiens) (UniProt P11166); experiment: ST_JUDE_LEISH: Cytotoxicity at 2uM final concentration against transgenic Leishmania Mexicana promastigotes LmGLUT1 that are glucose transport deficient and complemented with the human glucose transporter GLUT1. Activity is measured by DNA content using SYBR green in vitro
[2] = biological target: Hexose transporter 1 (Plasmodium falciparum) (UniProt O97467); experiment: ST_JUDE_LEISH: Cytotoxicity at 2uM final concentration against transgenic Leishmania Mexicana promastigotes LmPfHT that are glucose transport deficient and complemented with the Plasmodium falciparum hexose transporter. Activity is measured by DNA content using SYBR green in vitro
[3] = biological target: Glucose transporter (Leishmania mexicana) (UniProt O61059); experiment: ST_JUDE_LEISH: Cytotoxicity at 2uM final concentration against transgenic Leishmania Mexicana promastigotes LmGT2 that are glucose transport deficient and complemented with the L. Mexicana glucose transporter 2. Activity is measured by DNA content using SYBR green in vitro

Chain of Solute carrier family 2, facilitated glucose transporter member 1 (Homo sapiens) (P11166 whole entry): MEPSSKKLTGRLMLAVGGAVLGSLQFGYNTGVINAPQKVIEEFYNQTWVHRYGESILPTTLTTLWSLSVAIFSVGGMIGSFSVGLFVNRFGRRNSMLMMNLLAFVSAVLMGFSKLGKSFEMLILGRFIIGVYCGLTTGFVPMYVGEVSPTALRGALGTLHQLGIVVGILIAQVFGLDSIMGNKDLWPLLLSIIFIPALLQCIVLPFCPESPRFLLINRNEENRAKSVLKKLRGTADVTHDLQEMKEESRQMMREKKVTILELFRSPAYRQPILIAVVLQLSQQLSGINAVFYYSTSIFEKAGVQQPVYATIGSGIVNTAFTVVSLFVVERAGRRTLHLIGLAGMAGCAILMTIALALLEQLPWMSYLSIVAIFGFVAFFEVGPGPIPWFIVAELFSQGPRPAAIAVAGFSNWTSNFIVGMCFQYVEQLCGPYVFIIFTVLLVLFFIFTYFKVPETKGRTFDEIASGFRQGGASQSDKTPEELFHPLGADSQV

Row | Structure (SMILES) | inhibition [1] [%] | inhibition [2] [%] | inhibition [3] [%]
1 | CN1CCC(NCc2cccc(-c3cccc(-c4nc5cc(C(F)(F)F)ccc5[nH]4)c3)c2)CC1 | 2.34 | 0.79 | 1.42
2 | CN1CCN(CCCN(Cc2cccc(-c3ccc(CNC4CCCC4)cc3)c2)C(=O)/C=C/c2ccccc2)CC1 | 6.1 | 7.29 | 4.93
3 | Cc1noc(C)c1-c1ccc2c(Nc3ccc([N+](=O)[O-])cc3)c(C(N)=O)cnc2c1 | -0.67 | -0.09 | -0.76
4 | CCNc1cc(C(=O)N[C@@H](Cc2ccccc2Cl)[C@H](O)CNC(C)CCCC(C)C)cc(N2CCCCS2(=O)=O)c1 (stereo partly specified) | -2.6 | 0.93 | -2.24
5 | Cc1cn(CC(=O)Nc2cccc(-c3cccc(-c4nc5cccc(C)c5[nH]4)c3)c2)c(=O)[nH]c1=O | 4.43 | 3.47 | 5.03
6 | Clc1cccc(CNC2CCN(CC3CCCCC3)CC2)c1 | 4.03 | 4.11 | 6.03
7 | CCn1c(SCc2ccccc2)nc2c1c(=O)[nH]c(=O)n2C | -0.07 | -0.05 | -1.06
8 | CN1CCCc2ccc(NC(=O)Nc3ccc(-c4ccccc4)cc3)cc2C1 | -3.44 | 0.82 | -0.14
9 | COc1ccc2nccc([C@@H](O)CN3CCC(NCc4cc5cccc(O)c5[nH]4)CC3)c2c1 | 1.85 | 2.02 | 3.77
10 | COc1c(OC)c(OC)c2ccccc2c1CNCCCCCCNCc1c(OC)c(OC)c(OC)c2ccccc12 | 7.56 | 7.58 | 0.02
11 | Cc1cccc2nc(-c3ccc(-c4cccc(CNCCN5CCNCC5)c4)cc3)[nH]c12 | 9.94 | 8.32 | 9.01
12 | O=C(Nc1ccc(Cl)cc1)c1ccc(CN2CCCN(CC3CCCCC3)CC2)cc1 | 4.77 | 7.11 | 5.54
